Only some compounds are listed: those with a hit (about 3.6% of all), similar ones and a draw of the others.
HEK293 cAMP ctrl – raises cAMP in parental HEK293 cells, TSHR agonist counter-screen | parental HEK293 CNG cAMP sensor, membrane potential fluorescence | Potency, µM (highest dose often 57.1 µM), most hits filed as activators | 73,000 compounds, 2.5% hits; further: nearly all actives have a fitted effect of over 55% in size
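Parental HEK 293 cells stably expressing a modified CNG channel (no TSHR) report cAMP rise as membrane depolarization. Membrane potential dye with 100 uM RO 20-1724 was loaded for 60 min at room temperature, then compound added for 30 min; fluorescence read at 590 nm.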
IkB signaling – suppresses IkB signaling in ABC-DLBCL reporter cells; 110,000 compounds, 0.04% hits; Potency, µM (doses to about 57.1 µM); ABC-DLBCL IkBa-CBG/CBR dual luciferase ratio, 4 h; response scale: scaled: untreated 0%, proteasome inhibitor 100%; active means well fitted curve in the direction sought with a large enough effect in the signal ratio, not every such curve was filed as active; inconclusive means small, poorly fitted or top-dose-only effect, or a change in a side signal; the % refers to the signal ratio;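 further: the direction sought is a rising ratio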
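Curves were fitted separately to fusion (green), unfused (red) and ratio luminescence, then classed by r2, magnitude and activity. Cells: OCI-Ly3, 4 h compound plus doxycycline at 37C; 10 uM MG-132 defined full response.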
TSHR ag – agonists of human thyroid stimulating hormone receptor. P16473. HEK293-CNG-TSHR cells (CNG channel as cAMP sensor), membrane potential dye, cAMP. Potency, µM (titrated, usually from 57.1 µM), most hits filed as activators. 73,000 compounds, 0.48% hits. AID 926; active means well fitted activation curve with a large enough effect in the main read-out, with a control signal flat, not every such curve was filed as active; inconclusive means small, poorly fitted or top-dose-only effect, or a change in a side signal; inactive means no such curve, though single readings can be large or run the other way; reference of the percent scale not stated here;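 further: the control signal comes from parental cells without the receptor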
Target sequence (P16473 whole entry, looked up): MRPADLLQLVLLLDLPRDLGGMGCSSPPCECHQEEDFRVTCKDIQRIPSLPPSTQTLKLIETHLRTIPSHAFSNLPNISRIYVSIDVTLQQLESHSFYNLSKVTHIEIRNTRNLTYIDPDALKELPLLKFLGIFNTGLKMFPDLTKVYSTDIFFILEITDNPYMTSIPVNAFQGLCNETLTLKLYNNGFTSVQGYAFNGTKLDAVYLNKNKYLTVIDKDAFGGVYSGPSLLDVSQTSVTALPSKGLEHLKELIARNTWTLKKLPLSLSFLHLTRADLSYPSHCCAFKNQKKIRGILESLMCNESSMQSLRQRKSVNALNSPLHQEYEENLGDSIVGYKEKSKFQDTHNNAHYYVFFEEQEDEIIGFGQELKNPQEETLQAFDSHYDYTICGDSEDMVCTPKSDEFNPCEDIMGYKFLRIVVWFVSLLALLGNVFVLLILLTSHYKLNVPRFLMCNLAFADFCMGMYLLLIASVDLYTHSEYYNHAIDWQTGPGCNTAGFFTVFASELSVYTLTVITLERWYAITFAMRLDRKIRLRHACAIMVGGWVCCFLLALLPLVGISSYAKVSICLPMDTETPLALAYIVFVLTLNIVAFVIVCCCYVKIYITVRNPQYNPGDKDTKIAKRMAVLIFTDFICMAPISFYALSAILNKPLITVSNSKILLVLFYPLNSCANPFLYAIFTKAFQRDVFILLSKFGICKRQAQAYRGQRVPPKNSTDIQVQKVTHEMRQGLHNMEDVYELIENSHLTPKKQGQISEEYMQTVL
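HEK 293 cells stably expressing TSHR and a modified CNG channel, with CNG-only parental cells as counterscreen, were preloaded 60 min at room temperature with membrane potential dye containing 100 uM RO 20-1724. Compound exposure was 30 min, and depolarization was read as fluorescence at 590 nm.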
ERK AVP inh – inhibitors of vasopressin-stimulated ERK signaling pathway; HEK293-V1b, vasopressin-stimulated pERK AlphaScreen; Potency, µM (highest dose often 57.5 µM), most hits filed as inhibitors; 72,000 compounds, 0.99% hits; further: nearly all actives have a fitted effect of over 55% in size
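HEK293 cells stably expressing V1b receptor, preincubated 30 min at 37 °C with compound, then stimulated 5 min with 25 nM vasopressin. Phospho-ERK by AlphaScreen SureFire after 5 h RT; normalized to DMSO and vasopressin; AC50 by Hill fit.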
CRE Fsk mod – alters forskolin-stimulated CRE reporter signaling in CHO cells; CHO CRE-bla reporter (cAMP response element driving beta-lactamase), forskolin EC10, beta-lactamase ratio; Potency, µM (highest dose often 38.2 µM), most hits filed as activators; 71,000 compounds, 2.5% hits; AID 662; active means well fitted activation curve with a large enough effect in the signal ratio, with a control signal flat, not every such curve was filed as active; inconclusive means small, poorly fitted or top-dose-only effect, or effect the other way, or a change in a side signal; the % refers to the signal ratio
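qHTS titration format; CRE-bla CHO reporter; stimulus EC10 NKH 477, a water-soluble forskolin. Read: CCF4 460/530 nm ratio. Potency expressed as AC50 for activators or inhibitors.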
Each line names hits and unclear results; the compound was inactive in the other large screens; ! = repeats disagree. Unless noted, the call rests on the fitted dose curve; in most records, active means well fitted curve in the direction sought with a large enough effect; inconclusive means small, poorly fitted or top-dose-only effect, or another doubt; inactive means no such curve, though single readings can be large; an effect the other way counts as inactive or inconclusive.

COCCn1c(=N)c(C(=O)NCc2ccco2)cc2c(=O)n3ccccc3nc21	CRE Fsk mod inconclusive
CCN1CCN(C(c2cccs2)C(C)NC(=O)c2cccc(OC)c2OC)CC1 (stereo unspecified)	none
CC(=O)C(C)Oc1ccc2c3c(c(=O)oc2c1)CCCC3 (stereo unspecified)	HEK293 cAMP ctrl inconclusive, TSHR ag inconclusive, ERK AVP inh inconclusive, CRE Fsk mod inconclusive
CCOc1ccc(C2c3c(oc4ccccc4c3=O)C(=O)N2Cc2ccc3c(c2)OCO3)cc1 (stereo unspecified)	none (no result: HEK293 cAMP ctrl, TSHR ag, ERK AVP inh, CRE Fsk mod)
CCNc1nc(NCc2ccccc2)nc(Oc2ccc(=O)[nH]n2)n1	ERK AVP inh inconclusive, CRE Fsk mod inconclusive
COc1cc(-c2nc3oc4ccccc4c(=O)c3c(=O)n2Cc2ccco2)cc(OC)c1OC	IkB signaling inconclusive, CRE Fsk mod 2.5µM
COc1cccc(-c2nnc(SCc3ccc(C#N)cc3)n2Cc2ccco2)c1	HEK293 cAMP ctrl 6.3µM, IkB signaling inconclusive, TSHR ag inconclusive
C=CCn1c(SCc2ccc(OC)cc2)nnc1-c1cccnc1	none
c1ccc(CN2CCN(CCCNc3ccc4nnc(-c5ccccc5)n4n3)CC2)cc1	ERK AVP inh 40µM
COC(=O)c1ccc(CS(=O)(=O)c2ccccc2C)o1	none
C[C@@H](N1CCOCC1)[C@@](O)(c1ccccc1)c1ccccn1	none
COc1ccc(CNc2nc(-c3cccc(C#N)c3)nc3ccccc23)c(OC)c1	HEK293 cAMP ctrl inconclusive, TSHR ag inconclusive, CRE Fsk mod 2µM
Cc1cc(N2CCN(c3ccccn3)CC2)n2c(nc3ccccc32)c1C#N	HEK293 cAMP ctrl 2µM, TSHR ag inconclusive, CRE Fsk mod inconclusive
COc1cc2[nH]c(=O)n(CCC(=O)N3CCN(c4cccc(C)c4C)CC3)c(=O)c2cc1OC	none
Cc1cc(C(=O)CSc2nnnn2-c2ccc(O)cc2)c(C)n1Cc1ccc2c(c1)OCO2	HEK293 cAMP ctrl inconclusive, IkB signaling inconclusive, TSHR ag inconclusive, CRE Fsk mod inconclusive
CCOC(=O)N1CCN(c2c(N3CCN(c4ccccc4OC)CC3)c(=O)c2=O)CC1	none
CCOC(=O)N1CCN(C(=O)CCn2nc(-c3ccccc3)ccc2=O)CC1	CRE Fsk mod inconclusive
CCCCC(=O)Nc1ccc(Br)cc1C(=O)O	IkB signaling inconclusive
COc1cccc2c1cc1c(=O)n(CC(=O)NC3CCCCC3)nc(C)n12	none (no result: HEK293 cAMP ctrl, TSHR ag, ERK AVP inh, CRE Fsk mod)
COCCN(C(=O)Cn1nnc2ccccc21)C(C(=O)NC1CCCC1)c1cc(OC)ccc1OC (stereo unspecified)	HEK293 cAMP ctrl 25µM, TSHR ag inconclusive
Cc1cc2c(C)nc(-c3ccccc3)nc2o1	CRE Fsk mod 0.4µM
COc1ccc(OC)c(C(C(=O)NCc2ccco2)N(C(=O)Cn2nnc3ccccc32)C(C)C)c1 (stereo unspecified)	HEK293 cAMP ctrl 16µM, TSHR ag inconclusive, CRE Fsk mod inconclusive
CS(=O)(=O)Nc1cccc(-c2nc(N3CCOCC3)c3ccccc3n2)c1	CRE Fsk mod 2.5µM (no result: TSHR ag)
O=C(CCCCCNc1nc(=S)[nH]c2ccccc12)N1CCN(c2ccccn2)CC1	IkB signaling inconclusive, ERK AVP inh 13µM, CRE Fsk mod inconclusive
CCOC(=O)c1cnn(CC2CCCCC2)c1N	none
CCOC(=O)CSc1nnc(-c2ccc(Cl)cc2Cl)o1	HEK293 cAMP ctrl inconclusive, TSHR ag inconclusive
CCOc1cc(C2NC(=O)NC(O)(C(F)(F)F)C2C(=O)c2ccc(Cl)cc2)ccc1O (stereo unspecified)	ERK AVP inh inconclusive, CRE Fsk mod inconclusive
CN(C)c1ncc2nc(-c3cccs3)c(=O)n(C[C@H]3CCCO3)c2n1	CRE Fsk mod 1.6µM
Nc1c(S(=O)(=O)c2cccs2)c2nc3ccccc3nc2n1Cc1ccc2c(c1)OCO2	IkB signaling inconclusive
CCOc1ccc(-c2cc(C(=O)N3CCN(c4ccc(C)cc4)C(C)C3)c3ccccc3n2)cc1 (stereo unspecified)	none (no result: HEK293 cAMP ctrl, TSHR ag, ERK AVP inh, CRE Fsk mod)
CC(C)Nc1oc(-c2cccc3ccccc23)nc1C#N	CRE Fsk mod 13µM
COc1ccc(OC)c(C(C(=O)NCc2ccco2)N(C(=O)Cn2nnc3ccccc32)C2CC2)c1 (stereo unspecified)	none
O=C(N1CCCCC1)C1(c2ccccc2)CCOCC1	HEK293 cAMP ctrl 16µM, TSHR ag inconclusive
CCCc1cc(C(=O)N(C2CCCCC2)C2CCCCC2)no1	TSHR ag 20µM
CCC(CC)C(=O)Nc1cccc(-c2nc3cccnc3s2)c1	none (no result: HEK293 cAMP ctrl, TSHR ag, ERK AVP inh, CRE Fsk mod)
O=C1CC(c2cccc(Cl)c2)Cc2nc(N3CCOCC3)ncc21 (stereo unspecified)	HEK293 cAMP ctrl 5µM, TSHR ag inconclusive, ERK AVP inh inconclusive, CRE Fsk mod inconclusive
Cc1cccc(N2CCN(C(=O)c3ccc(CS(=O)(=O)c4ccccc4C)o3)CC2C)c1 (stereo unspecified)	HEK293 cAMP ctrl 25µM, IkB signaling inconclusive, TSHR ag inconclusive, ERK AVP inh inconclusive, CRE Fsk mod inconclusive
Cc1nn(-c2ccccc2)c2c1/C(=N/O)CC(C)(C)C2	HEK293 cAMP ctrl 25µM, TSHR ag inconclusive, CRE Fsk mod inconclusive
CC(=O)Nc1ccc(S(=O)(=O)NCCc2csc3nc(-c4cccc(C)c4)nn23)cc1	none (no result: HEK293 cAMP ctrl, TSHR ag, ERK AVP inh, CRE Fsk mod)
Cc1ccc2c(CSc3nc4ccccc4c(=O)n3CCCO)cc(=O)oc2c1	HEK293 cAMP ctrl inconclusive, TSHR ag inconclusive, CRE Fsk mod 2µM
COc1cc(-c2nnc(COc3ccc4cc(Br)ccc4c3)o2)cc(OC)c1OC	CRE Fsk mod 2.5µM
CN(C)C(=O)c1ccc(-c2nc(N3CCOCC3)c3ccccc3n2)cc1	CRE Fsk mod 10µM
COc1ccc(CNC(=O)c2ccc(NC(=O)N3CCSc4ncccc43)cc2)cc1	none (no result: HEK293 cAMP ctrl, TSHR ag, ERK AVP inh, CRE Fsk mod)
O=S(=O)(c1ccccc1)N1CCC2(CCCN(c3ccncc3)C2)CC1	HEK293 cAMP ctrl 20µM, TSHR ag inconclusive
CCCCc1nc2n[nH]c(N)c2c2c1CCC2	ERK AVP inh 16µM, CRE Fsk mod inconclusive (no result: TSHR ag)
Cn1nc(C(=O)Nc2cccnc2)c2ccccc2c1=O	CRE Fsk mod 10µM
CCN1c2ccccc2-c2nc3ccccc3n2C1c1ccncc1 (stereo unspecified)	HEK293 cAMP ctrl 20µM, IkB signaling inconclusive, TSHR ag inconclusive, CRE Fsk mod inconclusive
CSc1nc(C)c2c(n1)OC(CN1C(=O)c3ccccc3C1=O)C2 (stereo unspecified)	none
N#Cc1nc(-c2cccc3ccccc23)oc1N1CCCCC1	none
Cc1ccc(S(=O)(=O)N2CCN(C(=O)CN3CCc4ccccc4C3)CC2)cc1	HEK293 cAMP ctrl 10µM, TSHR ag inconclusive
COc1ccc2[nH]c3nc(SCc4nnc(-c5ccc(C)cc5)o4)nnc3c2c1	CRE Fsk mod 1µM
O=C(Cn1c(=O)oc2cc(S(=O)(=O)N3CCCC3)ccc21)Nc1ccc(C(F)(F)F)cc1	none
O=C1C2C3CCCC3=C3CCCC3C2C(=O)N1c1cccc(Cl)c1 (stereo unspecified)	HEK293 cAMP ctrl inconclusive, TSHR ag inconclusive
CCc1c(C)[nH]c2c1C(=O)C(CN1CCOCC1)CC2 (stereo unspecified)	none (no result: HEK293 cAMP ctrl, IkB signaling, TSHR ag, CRE Fsk mod)
CCSc1nncn1/N=C/c1ccc(OC)c(OC)c1	CRE Fsk mod 10µM
Cc1c2cnn(CC(=O)NCC(C)c3ccccc3)c(=O)c2c(C)n1Cc1cccc(Cl)c1 (stereo unspecified)	none (no result: HEK293 cAMP ctrl, TSHR ag, ERK AVP inh, CRE Fsk mod)
